The source of these data is PubChem BioAssay AID463213 (Sanford-Burnham Center for Chemical Genomics, 2010).

Among all 7,400 compounds or so, about 4,100 (55%) were called active. The set was probably picked from earlier hits. The list is a sample of the results. Values without a mark were called inactive.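 How the source made its calls: active means inhibition of yeast growth at or above a set limit in either of two repeat tests at 20 µM; inactive means the rest.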

A short description of this assay: tim10-1 ts yeast growth inhibition, retested – single concentration, luminescence, S. cerevisiae, confirmation (AID 463213). The note with it: S. cerevisiae tim10-1 ts strain growth, BacTiter-Glo, 24 h; at 20 µM; hits give high values.
Turning to `O=C1NC(=O)N(c2ccccc2)C(=O)/C1=C/c1ccc([N+](=O)[O-])s1`, the inhibition (in general, how much of the control response was suppressed) was 75.3% (active).
Consider `COc1cccc(N2C(=O)NC(=O)/C(=C\c3ccc([N+](=O)[O-])s3)C2=O)c1`, for which the inhibition was 76.5% (active).
Then `Cc1nc2ccccn2c1P(=S)(N1CCCCC1)N1CCCCC1`, with 38.4% (active).
Then `CCCCCn1c(=O)c(C(=O)Nc2c(C)n(C)n(-c3ccccc3)c2=O)c(O)c2ccccc21`, with 6.15%; and `N#CC1=C(N)Oc2c(c(=O)oc3ccccc23)C1c1ccccc1OC(=O)c1cccs1` (stereo not given), with 22.8%.
